Active and inactive are the calls of the source.

Test [1] can be described thus: optical density shifts of acrAB sulA E. coli – strain DRC41, OD650, 48 h, E. coli filamentation inducer project, primary screen (AID 1152).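 Note: E. coli MC1000 strain DRC41 lacking acrAB efflux pump and sulA.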 Particulars: higher = more signal, called active from +8 up or from −8 down.
Test [2] can be described thus: probe aLefty1 binding on compound microarray – biochemical, small-molecule microarray, 635/667 nm fluorescence, primary screen (AID 1153).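 Note: score merges spot fluorescence with signal-to-noise ratio from the scanned slide images.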 The following applies: higher = more signal.
Test [3] in a line: plasmodial surface anion channel blockers, osmotic lysis – cell-based, P. falciparum Indochina, OD700, 1 h, primary screen (AID 1154). The following applies: P. falciparum Indochina infected RBC osmotic lysis, higher = more signal, called active from +8 up or from −8 down.
The nature of test [4]: plasmodial surface anion channel blockers, osmotic lysis – cell-based, P. falciparum Indochina, OD700, 2 h, primary screen (AID 1155).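 Note: lysis reports solute entry through the parasite surface anion channel PSAC.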 The following applies: P. falciparum Indochina infected erythrocytes, higher = more signal, called active from +8 up or from −8 down.
The nature of test [5]: changes in parasitized red cell lysis, either direction – P. falciparum Indochina, OD700, 3 h, PSAC antagonist project, primary screen (AID 1156). Particulars: P. falciparum-infected erythrocytes, osmotic lysis, higher = more signal, called active from +8 up or from −8 down.
The nature of test [6]: plasmodial surface anion channel blockers, osmotic lysis – cell-based, P. falciparum Indochina, OD700, 18 h, primary screen (AID 1157). The following applies: P. falciparum Indochina infected erythrocytes, osmotic lysis OD700, 18 h; higher = more signal, called active from +8 up or from −8 down.
Test [7] in a line: S6 kinase pathway phospho-S6 level changes – cell-based, A549, cytoblot, luminescence, serum-stimulated, primary screen (AID 1158).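 Note: serum-stimulated A549 lung adenocarcinoma cells; signal is phosphorylated S6 detected by cytoblot immunostaining with HRP secondary.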 The following applies: 5 h, higher = more signal.
Test [8] addresses NADPH oxidase 2 (Homo sapiens) (UniProt P04839). The test is described as follows: compounds shifting NOX2 Amplex Red fluorescence – cell-based, HEK293-NOX2, PMA-stimulated, NOX inhibitor project, primary screen (AID 1159). Note: test concentration not given here. The following applies: 45 min, higher = more signal, called active from +8 up or from −8 down.
Test [9] deals with NADPH oxidase 4 (Homo sapiens) (UniProt Q9NPH5). Description: compounds shifting NOX4 Amplex Red fluorescence – cell-based, HEK293-NOX4, tetracycline-induced, NOX inhibitor project, primary screen (AID 1160). Particulars: HEK293-NOX4, Amplex Red H2O2 fluorescence, 45 min; higher = more signal, called active from +8 up or from −8 down.
For test [10], the target named is NADPH oxidase 5 (Homo sapiens) (UniProt Q96PH1). The test is described as follows: compounds shifting NOX5 Amplex Red fluorescence – cell-based, HEK293-NOX5, NOX inhibitor project, primary screen (AID 1161). Particulars: HEK293-NOX5, ionomycin, 45 min, higher = more signal.
Test [11] can be described thus: compound effects on lung adenocarcinoma cell viability – A549, calcein-AM fluorescence, 48 h, basal, profiling panel (AID 1162). Note: test concentration not given here. Particulars: higher = more signal.
Test [12] can be described thus: compound effects on differentiated 3T3-L1 adipocyte viability – cell-based, 3T3-L1 adipocytes, calcein-AM fluorescence, 48 h, basal, profiling panel (AID 1163). Note: test concentration not given here. The following applies: 3T3-L1 adipocytes viability, higher = more signal.
Test [13] is described as follows: compound effects on hepatocellular carcinoma cell viability – HepG2, calcein-AM fluorescence, 48 h, basal, profiling panel (AID 1164). Note: test concentration not given here. The following applies: higher = more signal.
Test [14] in a line: compound effects on multiple myeloma cell viability – MM1S, calcein-AM fluorescence, 48 h, basal, profiling panel (AID 1165).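 Note: viability of MM1S multiple myeloma cells under basal unstimulated conditions; test concentration not given here.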 Particulars: higher = more signal.
Test [15] in a line: calcein-AM signal in unstimulated myeloma cells – cell-based, calcein-AM fluorescence, 48 h, PK04 Diversity Set, profiling panel (AID 1166).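 Note: cells grown under basal conditions without added stimulus; test concentration not given here.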 Particulars: RPMI8226 myeloma viability, higher = more signal.
The nature of test [16]: JC-1 mitochondrial signal, unstimulated HepG2 cells – cell-based, JC-1 fluorescence, 24 h, 100 nL compound, profiling panel (AID 1167). Note: test concentration not given here. Particulars: HepG2 mitochondrial potential, higher = more signal.
The nature of test [17]: JC-1 mitochondrial signal, unstimulated adipocytes – cell-based, JC-1 fluorescence, 3T3-L1 adipocytes, 24 h, 100 nL compound, profiling panel (AID 1168). Note: test concentration not given here. Particulars: JC-1 mitochondrial fluorescence, higher = more signal, called active from +8 up or from −8 down.
The nature of test [18]: JC-1 mitochondrial signal, unstimulated myeloma cells – cell-based, JC-1 fluorescence, RPMI8226, 24 h, 100 nL compound, profiling panel (AID 1169). Note: test concentration not given here. Particulars: JC-1 mitochondrial potential fluorescence, higher = more signal.
Test [19] can be described thus: JC-1 mitochondrial signal, unstimulated MM1S myeloma – cell-based, JC-1 fluorescence, 24 h, 100 nL compound, profiling panel (AID 1170). Note: test concentration not given here. Particulars: MM1S mitochondrial potential, higher = more signal.
Test [20] can be described thus: resazurin metabolic signal in A549 cells – cell-based, resazurin fluorescence, 24 h, PK04 Diversity Set, profiling panel (AID 1171). Note: test concentration not given here. The following applies: A549 viability, higher = more signal, called active from +8 up or from −8 down. For orientation: The colour change of resazurin is a common sign of viable cells or microbes.

Sequence of NADPH oxidase 4 (Homo sapiens) (Q9NPH5 whole entry, looked up): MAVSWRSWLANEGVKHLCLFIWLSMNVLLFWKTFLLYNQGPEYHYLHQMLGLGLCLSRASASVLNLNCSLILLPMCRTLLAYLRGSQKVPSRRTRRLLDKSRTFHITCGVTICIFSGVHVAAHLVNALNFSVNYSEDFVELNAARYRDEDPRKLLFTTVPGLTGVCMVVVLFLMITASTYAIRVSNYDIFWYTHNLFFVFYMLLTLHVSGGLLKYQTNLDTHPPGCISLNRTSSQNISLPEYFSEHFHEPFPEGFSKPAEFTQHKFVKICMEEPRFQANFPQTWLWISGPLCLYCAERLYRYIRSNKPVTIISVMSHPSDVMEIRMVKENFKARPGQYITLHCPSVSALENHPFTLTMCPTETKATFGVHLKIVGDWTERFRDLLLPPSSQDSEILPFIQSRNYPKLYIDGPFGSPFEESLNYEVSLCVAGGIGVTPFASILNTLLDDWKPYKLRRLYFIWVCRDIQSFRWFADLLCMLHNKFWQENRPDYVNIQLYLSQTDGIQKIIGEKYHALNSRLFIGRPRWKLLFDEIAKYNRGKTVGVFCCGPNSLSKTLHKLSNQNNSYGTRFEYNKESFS
Sequence of NADPH oxidase 2 (Homo sapiens) (P04839 whole entry, looked up): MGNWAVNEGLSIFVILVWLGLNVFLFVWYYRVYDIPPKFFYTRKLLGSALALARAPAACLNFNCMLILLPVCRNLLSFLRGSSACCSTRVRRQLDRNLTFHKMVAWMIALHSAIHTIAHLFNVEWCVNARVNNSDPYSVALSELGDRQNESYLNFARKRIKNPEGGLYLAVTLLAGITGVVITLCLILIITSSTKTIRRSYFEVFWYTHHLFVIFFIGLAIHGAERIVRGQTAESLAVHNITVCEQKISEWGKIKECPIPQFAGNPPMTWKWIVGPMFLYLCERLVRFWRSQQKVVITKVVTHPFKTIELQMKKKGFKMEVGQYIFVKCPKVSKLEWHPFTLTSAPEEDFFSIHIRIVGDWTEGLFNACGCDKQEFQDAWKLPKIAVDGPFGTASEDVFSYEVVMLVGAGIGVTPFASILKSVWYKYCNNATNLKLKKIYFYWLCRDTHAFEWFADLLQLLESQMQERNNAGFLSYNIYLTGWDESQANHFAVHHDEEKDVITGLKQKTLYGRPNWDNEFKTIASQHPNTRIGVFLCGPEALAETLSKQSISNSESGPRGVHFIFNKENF
Sequence of NADPH oxidase 5 (Homo sapiens) (Q96PH1 whole entry, looked up): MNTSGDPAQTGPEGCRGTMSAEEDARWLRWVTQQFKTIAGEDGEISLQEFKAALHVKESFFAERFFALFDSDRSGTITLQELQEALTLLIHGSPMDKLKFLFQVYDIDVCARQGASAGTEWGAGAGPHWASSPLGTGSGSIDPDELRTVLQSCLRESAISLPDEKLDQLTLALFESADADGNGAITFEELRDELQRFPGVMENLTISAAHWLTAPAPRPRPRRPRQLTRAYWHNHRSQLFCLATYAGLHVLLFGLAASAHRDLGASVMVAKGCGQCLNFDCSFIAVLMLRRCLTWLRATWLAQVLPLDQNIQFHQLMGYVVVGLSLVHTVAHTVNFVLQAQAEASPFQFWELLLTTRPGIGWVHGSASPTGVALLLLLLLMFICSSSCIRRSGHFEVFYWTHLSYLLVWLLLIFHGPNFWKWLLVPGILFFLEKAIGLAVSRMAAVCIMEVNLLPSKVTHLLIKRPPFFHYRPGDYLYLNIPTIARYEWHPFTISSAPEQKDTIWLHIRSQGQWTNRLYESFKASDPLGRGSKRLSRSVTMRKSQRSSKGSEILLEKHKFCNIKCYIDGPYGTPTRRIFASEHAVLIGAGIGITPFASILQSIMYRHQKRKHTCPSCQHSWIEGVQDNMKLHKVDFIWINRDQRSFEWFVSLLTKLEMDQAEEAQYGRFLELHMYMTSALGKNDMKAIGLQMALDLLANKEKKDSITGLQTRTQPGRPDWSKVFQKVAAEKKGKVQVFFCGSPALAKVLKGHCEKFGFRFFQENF

Take `N#Cc1ccc(NN2C(C(O)c3cccc4ccccc34)C=CC3C(=O)N(c4ccccc4)C(=O)C32)cc1` (stereo not given): the z-score is -0.499 (inactive) in test [1]; 12.6 (active) in test [3]; 2.68 (inactive) in test [4]; 1.33 (inactive) in test [5]; 1.44 (inactive) in [6]; -0.067 in test [7]. Moreover, the z-score is -1.58 (inactive) in [8]; -3.65 (inactive) in test [9]; -3.57 in [10]; -0.762 in test [11]; -0.506 in [12]; 1.52 in test [13]. The z-score is 0.0966 in test [14]; 0.224 in test [15]; -0.452 in test [16]; 0.226 (inactive) in test [17]; -0.312 in test [18]; -0.0109 in [19]. For the same compound, in test [20], the z-score is 0.325 (inactive). The same compound returned a composite z-score in test [2] of 0.696.
Take `O=C1CCCC2OC12C(O)CCc1ccccc1` (stereo not given): the z-score was 0.508 (inactive) in test [1]; -0.272 (inactive) in [3]; -0.521 (inactive) in test [4]; -0.0749 (inactive) in test [5]; -0.169 (inactive) in [6]; 0.172 in test [7]. For the same compound, the z-score in [8] is 0.504 (inactive); in test [9], -0.142 (inactive); in [10], 0.0429; in [11], -0.202; in [12], -0.0344; in [13] it was -0.229. For the same compound, the z-score in [14] is 0.561; in [15] it was -0.908; in test [16], 0.287; in test [17], 0.279 (inactive); in test [18], -0.278; in [19], 0.353. Also, in test [20], the z-score is -0.81 (inactive). Further, the composite z-score in [2] is -0.541.
As to `CN(C)CCCNC(=O)[C@@H]1c2ccccc2C(=O)N(Cc2ccccc2)[C@H]1c1ccc(CO)cc1`, the z-score in test [1] was 0.346 (inactive); in test [3], 2.98 (inactive); in test [4] it was 0.604 (inactive); in test [5], 2.64 (inactive); in [6], 0.33 (inactive); in [7] it was -0.25. Besides, the z-score in test [8] was -1.11 (inactive); in [9], 1.02 (inactive); in test [10], -0.911; in test [11], 2.34; in [12], 0.917; in test [13], 1.31. The z-score in test [14] was -0.0214; in test [15] it was 0.932; in test [16], 1.89; in test [17], 0.418 (inactive); in test [18], 0.0996; in test [19] it was 0.108. Moreover, the z-score in test [20] is 0.534 (inactive). The compound further came in with a composite z-score in [2] of -0.163.
Turning to `CO[C@@H]1COC(=O)CCC[C@@H](C)[C@H](OC)COC(=O)CCC[C@H]1C`, the z-score in test [1] was -0.665 (inactive); in test [3], 0.553 (inactive); in test [4], 0.637 (inactive); in test [5], 0.719 (inactive); in test [6] it was 0.49 (inactive); in [7] it was -0.918. Besides, the z-score in [8] was 0.545 (inactive); in test [9] it was 0.567 (inactive); in [10] it was 0.031; in test [11] it was -0.378; in [12], -0.465; in test [13], -0.125. Besides, the z-score in test [14] was -0.197; in test [15] it was 0.239; in test [16], -0.075; in [17], -0.996 (inactive); in test [18], 0.822; in test [19], -0.162. In addition, the z-score in test [20] is 0.183 (inactive). Also, the composite z-score in test [2] is -0.0933.
Take `CCOC(=O)CCN1C(=O)[C@H]2[C@H]3[C@H](O)[C@H](O)CC(=NOC[C@@H](O)COCc4ccco4)[C@@H]3CC[C@H]2C1=O`: the z-score was 0.401 (inactive) in test [1]; 3.93 (inactive) in test [3]; 0.63 (inactive) in test [4]; -0.403 (inactive) in [5]; 0.403 (inactive) in [6]; -0.426 in test [7]. For the same compound, the z-score in test [8] is 0.48 (inactive); in [9], 0.771 (inactive); in test [10], 0.6; in [11] it was 0.14; in test [12], 0.171; in [13], -0.324. Besides, the z-score is 0.366 in test [14]; 0.557 in [15]; -0.906 in test [16]; -0.125 (inactive) in [17]; -0.393 in test [18]; -0.49 in test [19]. The z-score in test [20] was -0.397 (inactive). The same compound had a composite z-score in [2] of 0.0861.
Turning to `C=C(/C(=C/C[C@H](OC(C)=O)c1ccc(OCCO)cc1)c1cnc2ccccc2c1)C(C)C`, the z-score in [1] is 1.02 (inactive); in [3], 12.8 (active); in test [4] it was 1.64 (inactive); in test [5] it was 1.56 (inactive); in test [6], 0.749 (inactive); in test [7], 0.268. For the same compound, the z-score was -2.21 (inactive) in test [8]; -0.569 (inactive) in test [9]; -1.8 in [10]; 0.207 in test [11]; 1.03 in [12]; -0.427 in [13]. In addition, the z-score in [14] is -0.753; in [15] it was 0.383; in [16], 1.56; in [17], -0.449 (inactive); in test [18], -0.416; in test [19], 0.0674. Also, the z-score in [20] is 1.76 (inactive). This compound showed a composite z-score in test [2] of -0.314.
As to `CC(CCN1CCc2nc(-c3ccccc3)c(-c3ccccc3)cc2C1)=NOC[C@@H](C)[C@H](OCc1ccccc1)C(C)C`, the z-score is -0.268 (inactive) in [1]; 1.43 (inactive) in test [3]; 1.03 (inactive) in test [4]; 1.21 (inactive) in test [5]; 0.637 (inactive) in test [6]; 0.116 in test [7]. Moreover, the z-score is 0.837 (inactive) in test [8]; -1.74 (inactive) in test [9]; -0.578 in [10]; 0.474 in test [11]; 0.503 in test [12]; 0.488 in test [13]. The z-score in test [14] was -0.637; in test [15], -1.89; in [16] it was 1.76; in test [17], -0.479 (inactive); in [18], 0.161; in [19] it was -0.38. The z-score in test [20] was -0.611 (inactive). Further, the composite z-score in test [2] is -0.0464.
`COC(=O)[C@H](C)NC(=O)CCC1CC(OC(=O)NCCc2ccc(F)cc2)CC2(CCCC(COC(=O)NCCc3ccc(Cl)cc3)O2)O1` (stereo not given in full): the z-score was 0.954 (inactive) in test [1]; 1.83 (inactive) in test [3]; 0.316 (inactive) in test [4]; -0.0413 (inactive) in test [5]; 0.2 (inactive) in test [6]; 0.0808 in test [7]. Further, the z-score in test [8] was 0.431 (inactive); in test [9], 0.778 (inactive); in test [10] it was 0.612; in [11], 0.98; in test [12], -0.154; in test [13] it was 0.649. In addition, the z-score in test [14] was -1.14; in test [15] it was -0.227; in test [16], 0.341; in test [17], 0.313 (inactive); in [18], 0.437; in test [19], -0.324. Further, the z-score in test [20] was 0.544 (inactive). Also, the composite z-score in test [2] is -0.0464.
`O=C(NN=C1C[C@@H](O)[C@@H](O)[C@@H]2[C@@H]3C(=O)N(c4ccc(F)cc4F)C(=O)[C@@H]3CC[C@@H]12)OCc1ccccc1`: the z-score was 0.113 (inactive) in test [1]; 3.79 (inactive) in test [3]; 0.326 (inactive) in [4]; -0.479 (inactive) in test [5]; 0.0094 (inactive) in [6]; -0.849 in test [7]. In addition, the z-score is 1.56 (inactive) in [8]; 0.882 (inactive) in [9]; 0.0449 in [10]; 0.166 in [11]; -0.902 in test [12]; -0.903 in test [13]. Moreover, the z-score in test [14] was 0.655; in test [15], -0.768; in [16], -0.121; in [17], 1.2 (inactive); in test [18], -0.353; in [19] it was -0.0309. For the same compound, the z-score in test [20] was -0.0526 (inactive). Further, in test [2], the composite z-score is 0.0536.

The values above are taken from PubChem BioAssay.
